Source: PubChem BioAssay AID1159580 (chemical genetic matrix, 2015)
Where “and” joins values, the source holds several entries; their conditions need not be identical. Equal values may be shown once. Out of some 5,500 compounds screened, about 2,000 (36%) were called active. Roughly 18% stayed inconclusive and do not appear here. No stated cut-off is given here; in the data, active means normalized growth mostly below about 0.91 (no sharp cut-off); inconclusive means no clear call, values can overlap the other calls; inactive means mostly above about 0.92. The list shows a part of the results.

Experiment: chemical genetic growth profiling, strain panel (AID 1159580);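 further: tested at 20 µM; growth read once vehicle control cultures reached saturation at 30 °C; 1 = growth at the plate median or of vehicle wells; lower values mean less growth of the strain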
Conditions: S. cerevisiae deletion strains, growth OD
[1] = locus YPL241C, strain CIN2, hits give low values

Measured: normalized growth

CC(=O)OCC(=O)[C@@]1(O)CCC2C3CCC4=CC(=O)CC[C@]4(C)C3C(=O)C[C@@]21C (stereo not given in full)
inactive: locus YAL021C, strain ccr4, hits give low values 0.988 | locus YAL026C, strain drs2, hits give low values 1.01 | locus YAL030W, strain snc1, hits give low values 0.985 | locus YBL061C, strain skt5, hits give low values 0.965 | locus YBR009C, strain hhf1, hits give low values 0.998 | locus YBR021W, strain FUR4, hits give low values 1.01 | locus YBR023C, strain chs3, hits give low values 0.989 | locus YBR171W, strain sec66, hits give low values 0.969 | locus YBR229C, strain ROT2, hits give low values 1.01 | locus YBR231C, strain swc5, hits give low values 0.951 | locus YBR279W, strain paf1, hits give low values 0.997 | locus YCL011C, strain gbp2, hits give low values 1.01 | locus YCL016C, strain dcc1, hits give low values 1.02 | locus YCL029C, strain bik1, hits give low values 1.03 | locus YCL061C, strain MRC1, hits give low values 0.982 | locus YCL069W, strain vba3, hits give low values 0.98 | locus YCR088W, strain abp1, hits give low values 0.98 | locus YDL005C, strain med2, hits give low values 0.973 | locus YDL035C, strain GPR1, hits give low values 1 | locus YDL040C, strain nat1, hits give low values 0.963 | locus YDL074C, strain BRE1, hits give low values 1.01 | locus YDL101C, strain DUN1, hits give low values 1.01 | locus YDL134C, strain PPH21, hits give low values 1 | locus YDL185W, strain tfp1, hits give low values 1.03 | locus YDL192W, strain arf1, hits give low values 1.03 | locus YDR001C, strain nth1, hits give low values 0.974 | locus YDR069C, strain doa4, hits give low values 0.98 | locus YDR101C, strain arx1, hits give low values 1.02 | locus YDR137W, strain rgp1, hits give low values 1 | locus YDR159W, strain sac3, hits give low values 0.963 | locus YDR162C, strain NBP2, hits give low values 1.01 | locus YDR195W, strain ref2 0.913 | locus YDR297W, strain sur2, hits give low values 0.989 | locus YDR318W, strain mcm21, hits give low values 1.01 | locus YDR334W, strain swr1, hits give low values 0.968 | locus YDR335W, strain msn5, hits give low values 0.969 | locus YDR388W, hits give low values 1.03 | locus YDR392W, strain spt3, hits give low values 1.04 | locus YDR502C, strain sam2, hits give low values 1.04 | locus YEL003W, strain gim4, hits give low values 0.968 | locus YEL037C, strain rad23, hits give low values 0.976 | locus YEL061C, strain CIN8 (second series), hits give low values 0.983 | locus YEL061C, strain CIN8, hits give low values 1.01 | locus YER015W, strain faa2, hits give low values 0.992 | locus YER016W, strain bim1, hits give low values 0.988 | locus YER110C, hits give low values 1.04 | locus YER111C, strain swi4, hits give low values 0.971 | locus YER155C, strain BEM2 (second series), hits give low values 0.97 | locus YER155C, strain BEM2, hits give low values 1 | locus YER167W, strain BCK2, hits give low values 1.01 | locus YFR010W, strain ubp6, hits give low values 0.977 | locus YGL078C, strain dbp3, hits give low values 1.03 | locus YGL086W, strain mad1, hits give low values 0.994 | locus YGL167C, strain pmr1, hits give low values 0.952 | locus YGL173C, strain kem1, hits give low values 0.955 | locus YGL227W, strain vid30, hits give low values 0.983 | locus YGL240W, strain doc1, hits give low values 0.962 | locus YGL248W, strain PDE1, hits give low values 1.02 | locus YGL253W, strain hxk2, hits give low values 0.981 | locus YGR135W, strain pre9, hits give low values 1.03 | locus YGR252W, strain gcn5, hits give low values 1.05 | locus YHR013C, strain ard1, hits give low values 0.991 | locus YHR027C, strain rpn1, hits give low values 1 | locus YHR030C, strain SLT2, hits give low values 1 and 0.999 | locus YHR079C, strain IRE1 (second series), hits give low values 1.03 | locus YHR079C, strain IRE1, hits give low values 0.996 | locus YHR094C, strain hxt1, hits give low values 1.02 | locus YHR129C, strain ARP1, hits give low values 1 | locus YHR142W, strain chs7, hits give low values 0.978 | locus YHR200W, strain rpn10, hits give low values 1.03 | locus YIL066C, strain RNR3, hits give low values 1.01 | locus YIL073C, strain SPO22, hits give low values 1.06 | locus YIL125W, strain kgd1, hits give low values 1.02 | locus YIR030C, strain dcg1, hits give low values 1.03 | locus YJL092W, strain hpr5, hits give low values 0.968 | locus YJL095W, strain BCK1 (second series), hits give low values 0.992 | locus YJL095W, strain BCK1, hits give low values 1.02 | locus YJL115W, strain asf1, hits give low values 0.985 | locus YJL129C, strain trk1, hits give low values 0.922 | locus YJL134W, strain LCB3, hits give low values 1.01 | locus YJL154C, strain vps35, hits give low values 0.963 | locus YJL164C, strain tpk1, hits give low values 1 | locus YJL166W, strain qcr8, hits give low values 0.966 | locus YJL168C, strain set2, hits give low values 1.03 | locus YJL187C, strain SWE1 (second series), hits give low values 1.01 | locus YJR043C, strain POL32, hits give low values 0.993 | locus YJR066W, strain TOR1, hits give low values 0.973 | locus YJR075W, strain HOC1, hits give low values 1.01 | locus YKL009W, strain mrt4, hits give low values 1.02 | locus YKL068W, hits give low values 1.02 | locus YKL085W, strain MDH1 (second series), hits give low values 1.02 | locus YKL085W, strain MDH1, hits give low values 1.02 | locus YKL160W, strain elf1, hits give low values 0.961 | locus YKR001C, strain vps1, hits give low values 1.04 | locus YKR026C, strain gcn3, hits give low values 0.974 | locus YKR091W, strain srl3, hits give low values 0.974 | locus YLL001W, strain dnm1, hits give low values 0.93 | locus YLL026W, hits give low values 0.994 | locus YLL041C, strain sdh2, hits give low values 0.98 | locus YLR027C, strain aat2, hits give low values 0.961 | locus YLR039C, strain RIC1, hits give low values 1 | locus YLR058C, strain SHM2, hits give low values 1.01 | locus YLR102C, strain apc9, hits give low values 1.03 | locus YLR113W, strain HOG1, hits give low values 0.986 | locus YLR221C, strain rsa3, hits give low values 1.01 | locus YLR258W, strain gsy2, hits give low values 0.995 | locus YLR262C, strain YPT6 (second series), hits give low values 0.951 | locus YLR262C, strain YPT6, hits give low values 1.05 | locus YLR268W, strain sec22, hits give low values 1.04 | locus YLR320W, strain mms22, hits give low values 0.993 | locus YLR330W, strain CHS5, hits give low values 1.01 | locus YLR342W, strain FKS1 (second series), hits give low values 0.987 | locus YLR342W, strain FKS1, hits give low values 0.963 | locus YLR357W, strain rsc2, hits give low values 0.974 | locus YLR370C, strain arc18, hits give low values 0.973 | locus YLR371W, strain rom2, hits give low values 1.02 | locus YLR384C, strain iki3, hits give low values 0.974 | locus YLR418C, strain cdc73, hits give low values 1.08 | locus YML016C, strain PPZ1, hits give low values 1.01 | locus YML032C, strain rad52, hits give low values 1.04 | locus YML120C, strain ndi1, hits give low values 0.967 | locus YML124C, strain tub3, hits give low values 1.03 | locus YMR058W, strain fet3, hits give low values 0.971 | locus YMR078C, strain ctf18, hits give low values 1.04 | locus YMR125W, strain sto1, hits give low values 0.988 | locus YMR129W, hits give low values 0.991 | locus YMR205C, strain PFK2, hits give low values 0.983 | locus YMR223W, strain ubp8, hits give low values 1.04 | locus YMR231W, strain pep5, hits give low values 0.972 | locus YMR263W, strain SAP30, hits give low values 1.01 | locus YMR307W, strain GAS1, hits give low values 0.923 | locus YNL067W, strain RPL9B, hits give low values 1.01 | locus YNL071W, strain lat1, hits give low values 1.01 | locus YNL153C, strain GIM3, hits give low values 1.01 | locus YNL183C, strain NPR1, hits give low values 0.953 | locus YNL209W, strain ssb2, hits give low values 0.998 | locus YNL233W, strain BNI4, hits give low values 1.01 | locus YNL248C, strain rpa49, hits give low values 1 | locus YNL250W, strain rad50, hits give low values 1.05 | locus YNL271C, strain bni1, hits give low values 1.04 | locus YNL298W, strain CLA4, hits give low values 1.02 | locus YNL307C, strain MCK1, hits give low values 1.02 | locus YNL322C, strain KRE1 (second series), hits give low values 0.969 | locus YNL322C, strain KRE1, hits give low values 1.01 | locus YNR049C, strain mso1, hits give low values 0.977 | locus YNR052C, strain pop2, hits give low values 1.02 | locus YOL012C, strain htz1 1.93 | locus YOL147C, strain pex11, hits give low values 1.04 | locus YOR001W, strain rrp6, hits give low values 0.951 | locus YOR061W, strain CKA2, hits give low values 1.01 | locus YOR069W, strain VPS5, hits give low values 1.01 | locus YOR070C, strain gyp1, hits give low values 0.993 | locus YOR080W, strain dia2, hits give low values 0.956 | locus YOR083W, strain WHI5, hits give low values 0.959 | locus YOR106W, strain vam3, hits give low values 0.966 | locus YOR136W, strain idh2, hits give low values 1.03 | locus YOR144C, strain elg1, hits give low values 1.02 | locus YOR184W, strain ser1, hits give low values 1.05 | locus YOR231W, strain MKK1, hits give low values 0.995 | locus YOR265W, strain rbl2, hits give low values 0.991 | locus YOR270C, strain vph1, hits give low values 0.978 | locus YOR290C, strain snf2, hits give low values 1.01 | locus YOR316C, strain cot1, hits give low values 1.03 | locus YPL051W, strain arl3, hits give low values 0.989 | locus YPL055C, strain LGE1, hits give low values 1 | locus YPL078C, strain atp4, hits give low values 0.933 | locus YPL106C, strain sse1, hits give low values 1.02 | locus YPL240C, strain hsp82, hits give low values 0.984 | [1] 1 | locus YPL256C, strain CLN2, hits give low values 0.962 | locus YPR119W, strain clb2, hits give low values 1.03 | locus YPR141C, strain kar3, hits give low values 1.04 | locus YPR163C, strain tif3, hits give low values 1.05 | locus YPR167C, strain met16, hits give low values 1.03 | strain wtn01, hits give low values 1.04

C[C@]12C[C@H](O)[C@H]3[C@@H](CCC4=CC(=O)CC[C@@]43C)[C@@H]1CC[C@@H]2C(=O)CO
inactive: locus YAL040C, strain CLN3, hits give low values 1.05 | locus YDR150W, strain NUM1, hits give low values 1 | locus YDR363W, strain ESC2, hits give low values 0.999 | locus YER002W, strain NOP16, hits give low values 1.01 | locus YGR078C, strain PAC10, hits give low values 1 | locus YNL175C, strain NOP13, hits give low values 1.02 | locus YNL197C, strain WHI3, hits give low values 1.02 | locus YNL224C, strain SQS1, hits give low values 1.02 | locus YOR083W, strain WHI5 (second series), hits give low values 1.02 | [1] 1
